From PubChem
D2 ag-1: agonists of human D2 dopamine receptor (beta-arrestin); activation, % (no concentration beside the values); DiscoveRx PathHunter D2 beta-arrestin, luminescence, 90 min; 100% = 57 uM dopamine signal; AID 624465; P14416; actives 0.084% (n = 360,000); in the data active = activation above about 40%
Target sequence (P14416 whole entry, looked up): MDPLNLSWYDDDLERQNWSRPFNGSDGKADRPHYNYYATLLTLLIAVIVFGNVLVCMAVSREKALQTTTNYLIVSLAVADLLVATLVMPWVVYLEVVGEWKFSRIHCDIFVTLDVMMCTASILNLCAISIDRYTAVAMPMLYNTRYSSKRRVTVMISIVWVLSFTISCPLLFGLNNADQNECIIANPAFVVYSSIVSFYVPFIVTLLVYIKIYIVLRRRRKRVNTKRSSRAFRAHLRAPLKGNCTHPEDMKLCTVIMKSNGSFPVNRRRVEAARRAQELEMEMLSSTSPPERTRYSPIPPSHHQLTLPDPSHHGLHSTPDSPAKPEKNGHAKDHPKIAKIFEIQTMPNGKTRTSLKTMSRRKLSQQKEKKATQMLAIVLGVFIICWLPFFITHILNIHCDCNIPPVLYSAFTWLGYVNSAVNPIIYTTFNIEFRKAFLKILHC
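Agonist mode: compounds alone added to overnight-plated D2 PathHunter cells for 90 min at 37 C, with 57 uM final dopamine (EC100) defining full response. Beta-arrestin recruitment detected by chemiluminescent reagent, read after 1 h at ambient temperature.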
D2 PAM-1: human D2 receptor positive allosteric modulation; P14416; DiscoveRx D2 beta-arrestin cells, luminescence, 90 min; 100% = 57 uM dopamine signal; potentiation, % (concentration not given with the values); actives 0.23% (n = 360,000); AID 624464; in the data active = potentiation above about 50%
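PathHunter D2 cells, attached overnight at 37 deg C, received compound in DMSO plus dopamine at EC20 (50 nM final) for 90 min at 37 deg C. Beta-arrestin recruitment was read as luminescence after 1 h with detection reagent at ambient temperature.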
D2 ag-2: agonists of human D2 dopamine receptor. activation, % at 2 µM. P14416. actives 0.53% (n = 340,000). HEK293 T-REx D2 cells, calcium flux agonist mode;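 active = activation over 3 SD above normal in the single-dose calcium agonist read, cut at about 30% in these data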
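Agonism is scored from calcium flux in a force-coupled, inducible HEK293 cell line expressing D2, read kinetically for 180 s after compound addition against dopamine controls.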
D2 antag: D2 dopamine receptor (human) antagonism | inhibition, % at 10 µM | actives 2% (n = 340,000) | HEK293 TREx D2 cells, calcium flux, dopamine EC80 | AID 485344; in the data active = inhibition above about 30%; inactive = below that, where a call was filed
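Read-out: kinetic calcium fluorescence (1 cycle/s) in inducible HEK293 T-REx D2 cells after an EC80 dopamine addition that followed 180 s compound preincubation. Loss of the dopamine response indicates antagonism.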
D2 PAM-2: D2 dopamine receptor (human) potentiation; actives 0.34% (n = 340,000); potentiation, % at 10 µM; AID 485347; HEK293 T-REx D2, calcium flux, EC20 dopamine potentiation;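 active = potentiation over 3 SD above the plate norm, cut at about 30% in these data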
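Potentiation of an EC20 dopamine calcium response is measured in a force-coupled, tetracycline-inducible Hek293 Trex D2 line. Compound-only kinetic reads over 180 s flag agonists before dopamine addition.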
Hits are given with their value. The list is not random: actives were taken first. Their share in the collection is about 2.4%.

Screening N#Cc1c(NC(=O)CSc2nc(-c3ccco3)cc(C(F)(F)F)n2)sc2c1CCCC2 returned D2 ag-1 inactive, D2 PAM-1 inactive, D2 ag-2 inactive, D2 antag inactive and D2 PAM-2 44.4.
Screening CCc1cccc(CC)c1NC(=O)CCCSc1nc2ccccc2s1 returned D2 ag-1 inactive, D2 PAM-1 inactive, D2 ag-2 inactive, D2 antag 30.3 and D2 PAM-2 inactive.
CCN(CC)C(=O)NC1CC2CCCC(C1)N2Cc1ccccc1 (stereo not given) was read as D2 ag-1 inactive, D2 PAM-1 inactive, D2 ag-2 inactive, D2 antag 92 and D2 PAM-2 inactive.
Screening CC1=C(C(=O)Nc2ccccc2)C(c2ccccn2)n2nc(SCc3ccccc3Cl)nc2N1 (stereo not given) returned D2 PAM-2 inactive.
`O=[N+]([O-])c1ccc(-n2nnnc2-c2ccccc2)c([N+](=O)[O-])c1` gave D2 ag-1 inconclusive, D2 PAM-1 86, D2 ag-2 inactive, D2 antag inactive and D2 PAM-2 inactive.
For CCCSCCCNC(=O)c1cc2c(s1)CS(=O)(=O)C2 the results were D2 ag-1 inactive, D2 PAM-1 inactive, D2 ag-2 inactive, D2 antag inactive and D2 PAM-2 inactive.
For Cc1ccc(Cc2nc3ccccc3nc2SCC(=O)Nc2ccc3c(c2)OCO3)cc1 the results were D2 ag-2 inactive and D2 PAM-2 inactive.
For O=C(CN(CC1CCCO1)C(=O)CNS(=O)(=O)c1ccc(F)cc1)NCc1ccc(F)cc1 (stereo not given) the results were D2 ag-1 inactive, D2 PAM-1 inactive, D2 ag-2 inactive, D2 antag 37 and D2 PAM-2 inactive.
Screening CCC1CCCCN1CCCNC(=O)c1[nH]c2ccccc2c1Sc1ccc(Cl)cc1 (stereo not given) returned D2 ag-2 inactive and D2 PAM-2 inactive.
For Cc1ccc(-n2nnc(-c3nsc(NC(=O)c4ccccc4C)n3)c2C)cc1Cl the results were D2 ag-2 inactive and D2 PAM-2 inactive.
For c1ccc2oc(-c3csc(N4CCOCC4)n3)cc2c1 the results were D2 ag-1 inactive, D2 PAM-1 inactive, D2 ag-2 inactive, D2 antag inactive and D2 PAM-2 31.
`Cc1ccc(C)c(NC(=O)CCN2CCc3ccccc3C2)c1` gave D2 ag-1 inactive, D2 PAM-1 inactive, D2 ag-2 inactive, D2 antag 31.3 and D2 PAM-2 inactive.
CCCNC(=O)C1=C(C)C(=O)OC12CCC(C)CC2 (stereo not given) was read as D2 ag-1 inactive, D2 PAM-1 inactive, D2 ag-2 inactive, D2 antag inactive and D2 PAM-2 inactive.
Cc1ccc(C2=NS(=O)(=O)N(C)C(C(=O)Nc3ccc4c(c3)OCO4)=C2)cc1 was read as D2 ag-1 inactive, D2 PAM-1 inactive, D2 ag-2 inactive, D2 antag inactive and D2 PAM-2 inactive.
COc1ccc(N(C(=O)CNC(=O)c2ccco2)C(C(=O)NC2CCCCC2)c2cccnc2)cc1 (stereo not given) was read as D2 ag-1 inactive, D2 PAM-1 inactive, D2 ag-2 inactive, D2 antag 38 and D2 PAM-2 inactive.
For COc1ccc(-c2n[nH]c3c2C(c2ccc(Cl)cc2Cl)NC3=O)cc1 (stereo not given) the results were D2 ag-2 inactive and D2 PAM-2 inactive.
CCOc1ccc(CCNC(=O)c2sc3nc4n(c(=O)c3c2C)CCC4)cc1OCC was read as D2 ag-1 inactive, D2 PAM-1 inactive, D2 ag-2 inactive, D2 antag 30.2 and D2 PAM-2 inactive.
CCCCCCn1ccc(=N)cc1 was read as D2 ag-1 inactive, D2 PAM-1 inactive, D2 ag-2 inactive, D2 antag 36 and D2 PAM-2 inactive.
`Cc1ccc(NC(=O)Nc2cc(S(=O)(=O)N(C)C)ccc2C)cc1` gave D2 ag-1 inactive, D2 PAM-1 inactive, D2 ag-2 inactive, D2 antag 37 and D2 PAM-2 inactive.
CCOc1ccc(N(CC(=O)NCCc2ccc(Cl)cc2)S(=O)(=O)c2c(C)[nH]c(=O)[nH]c2=O)cc1 was read as D2 ag-1 inactive, D2 PAM-1 inactive, D2 ag-2 inactive, D2 antag inactive and D2 PAM-2 32.1.
Screening CC(C)(Oc1ccc(Cl)cc1)C(=O)Nc1nnc2n1CCS2 returned D2 PAM-2 inactive.
`Cc1ccc(-c2nc3sc(CCNC(=O)c4ccc(F)c(F)c4)c(C)n3n2)cc1` gave D2 ag-2 inactive and D2 PAM-2 inactive.
`Cn1c(=O)c2c(-c3ccccc3)n3c(c2n(C)c1=O)C(c1cccc([N+](=O)[O-])c1)Nc1ccccc1-3` (stereo not given) gave D2 ag-2 inactive and D2 PAM-2 inactive.
For Cc1ccc(NC(=O)c2cc(CN3CCOCC3)on2)cc1Cl the results were D2 ag-2 inactive and D2 PAM-2 inactive.
For O=C(c1cccnc1)N1CCN(Cc2cccc(F)c2)CC1 the results were D2 ag-1 inactive, D2 PAM-1 inactive, D2 ag-2 inactive, D2 antag inactive and D2 PAM-2 inactive.
`CC(=O)Oc1ccc2c(c1)Oc1cc(OC(C)=O)ccc1C21OC(=O)c2ccccc21` gave D2 ag-1 inactive, D2 PAM-1 inconclusive, D2 ag-2 165, D2 antag 84 and D2 PAM-2 inactive.
COc1ccc(C(=O)N/C(=C\c2ccc([N+](=O)[O-])cc2)C(=O)NC(CCSC)C(=O)O)cc1 (stereo not given) was read as D2 ag-1 inactive, D2 PAM-1 inactive, D2 ag-2 inactive, D2 antag 35 and D2 PAM-2 inactive.
Screening COc1cccc(-c2cn3c(n2)sc2cc(C(=O)NCCc4ccc(OC)c(OC)c4)ccc23)c1 returned D2 ag-2 inactive and D2 PAM-2 inactive.
Brc1cccc(-c2nnn3c2nc(NCc2ccc4c(c2)OCO4)c2ccccc23)c1 was read as D2 ag-2 inactive and D2 PAM-2 inactive.
Screening Cc1ccc(CNC(=O)CN2C(=O)CSc3ccc(S(=O)(=O)N(C)C)cc32)cc1 returned D2 ag-2 inactive and D2 PAM-2 inactive.
For COc1ccccc1CNc1cc(C)nc2nc(-c3ccc(C)cc3)nn12 the results were D2 ag-2 inactive and D2 PAM-2 inactive.
`CC1CCC(NC(=O)c2cc3c(s2)CS(=O)(=O)C3)CC1` (stereo not given) gave D2 ag-1 inactive, D2 PAM-1 inactive, D2 ag-2 inactive, D2 antag 41 and D2 PAM-2 inactive.
`COC(=O)c1ccccc1-c1ccc(/C=N/NC(=O)c2cc3ccccc3o2)o1` gave D2 ag-1 inactive, D2 PAM-1 inactive, D2 ag-2 inactive, D2 antag inactive and D2 PAM-2 inactive.
Screening Cc1ccc(C2C(C(=O)c3cccs3)=C(O)C(=O)N2CCN2CCOCC2)o1 (stereo not given) returned D2 ag-1 inactive, D2 PAM-1 inactive, D2 ag-2 inactive, D2 antag inactive and D2 PAM-2 37.8.
